Hits are enriched below; roughly 3.1% of the tested compounds scored in any of these assays.
Mot1-301 SUMO: SUMOylation pathway inhibition by Mot1-301 growth rescue; hit rate 1% among 320,000; AID 2716; growth rescue, % at 18.8 µM; S. cerevisiae Mot1-301 growth rescue, ATP luminescence, 38.5C; percent above DMSO median, 100 means doubled;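 active = every valid replicate shows activation above 250% relative to neutral control wells; inactive = the rest, any valid replicate at or below 250%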;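 also: OY570 slx delta 5 strain wells were the positive control but not used for scaling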
FAS TE block: FAS thioesterase (human) inhibition; hit rate 0.67% among 360,000; recombinant FAS-TE, OMFH fluorogenic substrate, fluorescence endpoint; inhibition, % at 15 µM; AID 602261;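 active = compounds whose normalised, plate-corrected inhibition of enzyme fluorescence in the single-dose primary screen is 50% or more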;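 also: 0% = DMSO with enzyme and 100% = substrate without enzyme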
ATG4B inhibitor: blocks human ATG4B protease cleavage of LC3 substrate | ATG4B cleavage of LC3-PLA2, NBD-HPC fluorescence, 1 h | AID 504462 | inhibition, % at 8.33 µM | Q9Y4P1 | hit rate 0.51% among 340,000; in the data active = inhibition above about 40%
Target sequence (Q9Y4P1 whole entry, looked up): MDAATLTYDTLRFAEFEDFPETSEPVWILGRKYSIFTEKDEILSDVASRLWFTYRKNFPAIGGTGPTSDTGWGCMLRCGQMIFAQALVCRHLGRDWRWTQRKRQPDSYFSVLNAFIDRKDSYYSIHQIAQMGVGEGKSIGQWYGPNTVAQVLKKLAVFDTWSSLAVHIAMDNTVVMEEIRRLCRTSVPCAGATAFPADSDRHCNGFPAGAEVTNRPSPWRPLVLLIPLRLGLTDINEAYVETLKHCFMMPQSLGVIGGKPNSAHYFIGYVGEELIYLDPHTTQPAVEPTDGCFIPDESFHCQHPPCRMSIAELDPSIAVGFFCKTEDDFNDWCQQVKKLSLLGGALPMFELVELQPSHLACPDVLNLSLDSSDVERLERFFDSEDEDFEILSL
NadD block: NadD (S. aureus) enzyme inhibition | AID 602399 | inhibition, % at 20 µM | hit rate 0.78% among 360,000 | purified NadD enzyme, colorimetric absorbance read-out; in the data active = inhibition above about 26%
Calb FLC: affects C. albicans growth with fluconazole; C. albicans CaCi-2 (fluconazole-resistant clinical isolate) + fluconazole, Alamar Blue growth, 48 h; growth inhibition, % (concentration not given with the values); hit rate 0.57% among 300,000; AID 1979;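 active = growth inhibition above about 58% in most replicates, limit read from the data, passing the limit was not always enough; inconclusive = exactly half the replicates above a set limit; inactive = most replicates below a set limit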;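 also: all wells also contain fluconazole at 8 µg/ml as a sub-toxic cotreatment; 0% = median of DMSO wells and 100% = median of geldanamycin control wells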
An asterisk follows results filed as active.

How did Cc1ccc(-c2nc3ccccc3o2)cc1NC(=S)NC(=O)/C=C/c1ccco1 do in these assays?
Mot1-301 SUMO: 8.1; FAS TE block: 17.2; ATG4B inhibitor: 7.9; NadD block: 26.0; Calb FLC: -3.8

Results for O=C(CN1c2cccc3cccc(c23)S1(=O)=O)Nc1c(F)c(F)c(F)c(F)c1F ?
Mot1-301 SUMO: 3.1; FAS TE block: -10.4; ATG4B inhibitor: 6.1; NadD block: -0.5

What do the screens show for `CNC(=S)N(CCc1c(C)[nH]c2ccc(F)cc12)Cc1cccnc1`?
Mot1-301 SUMO: 354.3*; FAS TE block: -2.2; ATG4B inhibitor: -2.8; NadD block: -6.3

What do the screens show for `Cc1cc(C(=O)N/N=C/c2cccc(OC(=O)c3cccc(Br)c3)c2)n[nH]1`?
Mot1-301 SUMO: -7.0; FAS TE block: 1.9; ATG4B inhibitor: 6.6; NadD block: 13.8; Calb FLC: -13.3

Results for COc1ccc(CC(=O)Nc2nc(-c3cccc([N+](=O)[O-])c3)cs2)cc1 ?
Mot1-301 SUMO: -28.7; FAS TE block: -0.8; ATG4B inhibitor: -6.0; NadD block: 1.1; Calb FLC: -41.1

Results for O=[N+]([O-])c1ccc(S(=O)(=O)Nc2ccc(-c3ccc(N4CCCC4)nn3)cc2)cc1 ?
Mot1-301 SUMO: 0.6; FAS TE block: 25.0; ATG4B inhibitor: 2.1; NadD block: 21.1; Calb FLC: 35.7

What do the screens show for `Cn1ccnc1-c1ccc(-c2nccn2C)cc1`?
Mot1-301 SUMO: -5.2; FAS TE block: -5.6; ATG4B inhibitor: 2.2; NadD block: 3.0; Calb FLC: 6.9

Results for COc1ccc(C(=O)N2CCN(c3nc(C4CC4)nc4sc(C)c(C)c34)CC2)cc1 ?
Mot1-301 SUMO: 11.8; FAS TE block: 21.9; ATG4B inhibitor: 29.9; NadD block: 10.9; Calb FLC: 7.1

How did O=C(/C=C(\O)c1ccc(Cl)cc1)C(=O)NNC(=O)C(O)(c1ccccc1)c1ccccc1 do in these assays?
Mot1-301 SUMO: 11.6; FAS TE block: 15.4; ATG4B inhibitor: 42.1*; NadD block: 27.6

How did COc1ccc(OC)c(Nc2nc(-c3sc(N)nc3C)cs2)c1 do in these assays?
Mot1-301 SUMO: 1.6; FAS TE block: -9.3; ATG4B inhibitor: -30.1; NadD block: 31.8*; Calb FLC: -2.1

Results for COC(=O)c1ccc(CNS(=O)(=O)c2ccc3ccccc3c2)cc1 ?
Mot1-301 SUMO: 330.3*; FAS TE block: 5.3; ATG4B inhibitor: 1.4; NadD block: 1.6; Calb FLC: 4.7

Results for CC1CN(C(=O)COC(=O)Cc2ccc(Cl)cc2)CC(C)O1 (configuration not stated) ?
Mot1-301 SUMO: -15.4; FAS TE block: -8.3; ATG4B inhibitor: 5.2; NadD block: 2.9

Results for COC(=O)C1=C(C)Nc2nnnn2C1c1ccccc1Cl (configuration not stated) ?
Mot1-301 SUMO: 338.9*; FAS TE block: -2.7; ATG4B inhibitor: -0.5; NadD block: 1.6; Calb FLC: -1.3

Results for CC(=O)OC[C@]12CC[C@H]3[C@@](C)(CC[C@H]4C(C)(C)CCC[C@]34C)[C@@H]1CC(C1=CC(=O)OC1O)O2 (some centres not stated) ?
FAS TE block: 41.8; NadD block: 31.9*

How did COc1ccc(/C=C/C(=O)C2CC2)cc1COc1c(C)cccc1C do in these assays?
Mot1-301 SUMO: 13.0; FAS TE block: 7.5; ATG4B inhibitor: -7.0; NadD block: -7.9; Calb FLC: 97.1*

Results for CCCOc1ccc2c(c1)C(=NN=C(N)N)c1cc(OCCC)ccc1-2 ?
Mot1-301 SUMO: 286.2*; FAS TE block: -138.7; ATG4B inhibitor: 25.7; NadD block: 10.8; Calb FLC: 10.2

Results for O=C(C1CCCN(C2CC(=O)N(c3ccc(Cl)cc3)C2=O)C1)N1CCCC1 (configuration not stated) ?
Mot1-301 SUMO: 266.5*; FAS TE block: -6.3; ATG4B inhibitor: 2.0; NadD block: 1.0; Calb FLC: 39.4

Results for O=C(O)c1cc(-c2ccc(O)cc2)on1 ?
Mot1-301 SUMO: -6.0; FAS TE block: -6.3; ATG4B inhibitor: -9.5; NadD block: -5.5; Calb FLC: 100.5*

How did O=C(NC(=S)N1CCOCC1)c1cn(-c2ccccc2)nc1-c1ccc(F)cc1 do in these assays?
FAS TE block: 12.2; ATG4B inhibitor: 0.1; NadD block: 1.3

What do the screens show for `O=C(CN1c2cccc3cccc(c23)S1(=O)=O)Nc1ccc(F)c(F)c1F`?
Mot1-301 SUMO: -11.5; FAS TE block: 18.2; ATG4B inhibitor: -3.0; NadD block: -2.0

What do the screens show for `O=C(OCC(=O)N1CCN(C(=O)c2ccco2)CC1)c1cc(-c2ccc(Cl)c(Cl)c2Cl)nc2ccccc12`?
Mot1-301 SUMO: -9.6; FAS TE block: 18.0; ATG4B inhibitor: 2.6; NadD block: 13.2; Calb FLC: -3.2

Results for O=C(NCCCN1CCCC1=O)C1CCN(S(=O)(=O)c2ccccc2)CC1 ?
Mot1-301 SUMO: -6.7; FAS TE block: -0.7; ATG4B inhibitor: -1.9; NadD block: -0.3

What do the screens show for `CN(CCOc1ccccc1)C(=O)c1cc([N+](=O)[O-])ccc1N1CCOCC1`?
Mot1-301 SUMO: -7.5; FAS TE block: 33.5; ATG4B inhibitor: -7.8; NadD block: -1.3; Calb FLC: -7.4

How did Oc1cc(CNC2CCCCC2)c(O)cc1CNC1CCCCC1 do in these assays?
FAS TE block: -16.7; ATG4B inhibitor: 0.6; NadD block: 30.8*

Results for CC(O)CNc1nc(NCc2ccccc2)c2cnn(C)c2n1 (configuration not stated) ?
Mot1-301 SUMO: -0.4; FAS TE block: -5.8; ATG4B inhibitor: -8.3; NadD block: -3.4; Calb FLC: 33.3

How did CN(CC(=O)Nc1ccccc1C(F)(F)F)C(=O)c1ccc2c(=O)n3c(nc2c1)CCC3 do in these assays?
Mot1-301 SUMO: -4.0; FAS TE block: -1.5; ATG4B inhibitor: -6.6; NadD block: 6.5

Results for COc1cc(C(=O)N2CCC3(CC2)NCCc2[nH]cnc23)cc(OC)c1OC ?
Mot1-301 SUMO: -7.8; FAS TE block: -9.2; ATG4B inhibitor: 2.0; NadD block: -1.1; Calb FLC: 2.7

How did CCCN1C(=O)/C(=C/c2ccc(C)s2)NC1=S do in these assays?
Mot1-301 SUMO: -29.0; FAS TE block: 2.8; ATG4B inhibitor: 9.6; NadD block: -9.6; Calb FLC: 29.4

What do the screens show for `O=C(O)C(=Cc1cccc([N+](=O)[O-])c1)c1ccc(Cl)cc1`?
FAS TE block: 5.6; ATG4B inhibitor: 1.2; NadD block: 0.4

How did Cc1cc(NS(=O)(=O)c2ccc(Nc3nc(-c4sc(N)nc4C)cs3)cc2)no1 do in these assays?
Mot1-301 SUMO: 8.0; FAS TE block: 13.7; ATG4B inhibitor: 36.4; NadD block: 36.8*; Calb FLC: 7.4

How did CCCCc1ccc(NC(=O)CSc2nc(=O)n(CCCN3CCOCC3)c3c2CCC3)cc1 do in these assays?
Mot1-301 SUMO: 536.3*; FAS TE block: 4.8; ATG4B inhibitor: -7.7; NadD block: -2.2; Calb FLC: 18.8

Results for Cc1cccc(C(=O)NC(=S)NNC(=O)Cc2ccccc2)c1 ?
Mot1-301 SUMO: -19.9; FAS TE block: -12.7; ATG4B inhibitor: -6.7; NadD block: 3.2; Calb FLC: 94.9*

How did COc1ccc(NC(=O)c2cc(-c3ccc(F)cc3OC)n[nH]2)c(C)c1 do in these assays?
FAS TE block: 3.9; NadD block: -2.0

What do the screens show for `O=C(O)c1cccc(-n2cccc2/C=C2/SC(=O)N(CC(=O)N3CCCC3)C2=O)c1`?
Mot1-301 SUMO: 34.9; FAS TE block: -3.4; ATG4B inhibitor: 15.6; NadD block: 3.5; Calb FLC: -9.9

What do the screens show for `CC(C)C[C@H]1CN(CCCC[C@H]2CNC(=O)C(=O)N2CC2CCCCC2)C(=O)C(=O)N1Cc1ccccc1`?
FAS TE block: -5.5; NadD block: 12.6
